# Results reported in ChEMBL document CHEMBL4888484, “Replenishing the malaria drug discovery pipeline: Screening and hit evaluation of the MMV Hit Generation Library 1 (HGL1) against asexual blood stage Plasmodium falciparum ,using a nano luciferase reporter read-out” (2022).
# Out of some 4,800 compounds screened, about 420 (8.8%) showed an effect of 50% or more. This excerpt belongs to a sample that is enriched for strong results.
# Test system: Plasmodium falciparum
# Assay: Confirmatory screen in NF54 nanoGlo assay, in single point, at 2uM, 72h
# Type: functional, Erythrocyte
# Conditions: timepoint 72 hour
row,SMILES,% Inhibition
1,Cc1cc(C)nc(-n2nc(-c3ccc(Cl)cc3)c3c2NC(=O)C[C@@H]3c2ccc3c(c2)OCO3)n1,-7%
2,O=S(=O)(Nc1nncs1)c1cccs1,-10%
3,CCN1C(=O)C(=O)N(CN2CCc3ccccc3C2)C1=O,-4%
4,Cc1ccc([C@@H]2C=C(C(=O)O)Nc3c(C(N)=O)nnn32)cc1,-14%
5,Oc1ccc(C2=C(c3ccccc3)N=NCN2O)c(O)c1,-14%
6,C[C@H](NC(=O)c1nnn(C)c1C(F)(F)F)c1cscn1,7%
7,CCc1ccc(NC(=O)[C@H]2CCCN(c3nc4cccnc4n(Cc4ccccc4)c3=O)C2)cc1,-6%
8,CCOc1c(CNC(C)(C)C)cccc1OC,-9%
9,COc1cccc(NC(=O)c2ccccc2C(=O)OCCN2CCOCC2)c1,-2%
10,C[C@@H](C(=O)Nc1cccc2ccccc12)c1ccc(-c2ccccc2)c(F)c1,-11%
11,NS(=O)(=O)c1ccc(-c2noc(C3(c4cccc(F)c4)CCC3)n2)cc1,-9%
12,O=C(Nc1cccc2cccnc12)c1cncc(Br)c1,-12%
13,CCOC(=O)c1c(CN2CCCC2)n(C)c2cc(-c3cccnc3)c(O)c(Cn3ccnc3)c12,60%
14,CN1CCN(C(=O)[C@@H]2Cc3ccccc32)CC1,2%
15,Cc1cc(C)n2cc(COC(=O)Cn3c(C)cc4ccccc43)nc2n1,-2%
16,Cc1c(NC(=O)c2n[nH]cc2Cl)c(=O)n(-c2ccccc2)n1C,-13%
17,COc1cccc(S(=O)(=O)N2CCC(OCCOc3ccccc3)CC2)c1,0%
18,COc1ccc(N(Cc2ccc(F)cc2)S(=O)(=O)c2ccc3nncn3c2)cc1,-13%
19,COc1ccc(C(=O)N2c3ncnn3C(c3ccccc3)CC2c2ccc(C)cc2)cc1OC (centres undefined),78%
20,CCOC(=O)N1CCN(c2nccn3nc(-c4ccc(OC)c(OC)c4)cc23)CC1,-6%
21,CN1CCN(CCc2nc(-c3ccc4cc[nH]c4c3)no2)CC1,-4%
22,CN(C)Cc1ccc(O)c(CCc2ccccc2)n1,29%
23,Cc1nc([C@H](C)NC(=O)c2ccc(S(C)(=O)=O)cc2)cs1,3%
24,Cc1ccc(C)c(NC(=O)CN2CCC3(CC2)NC(c2ccc(OC(F)(F)F)cc2)=NO3)c1,-3%
25,O=C(Nc1nc2cccc(Cl)c2o1)c1cccc(F)c1,92%
26,Oc1cccc(CN2CCC3(CC2)C[C@H](c2ccccc2)CN(C2CC2)C3)c1,31%

row,SMILES,% Inhibition
1,CC(=O)c1cccc(NC(=O)Cn2c(=O)n(CCc3ccccc3)c(=O)c3ccccc32)c1,7%
2,COc1cccc(NC(=O)Cn2c(C)ccc(NS(=O)(=O)c3ccc(C)cc3)c2=O)c1,63%
3,Cc1c(C(=O)N2CCCCC2)cccc1N1CCNC1=O,-15%
4,O=C(CCC(=O)c1ccc(F)cc1F)NS(=O)(=O)c1cccnc1,-4%
5,Cc1ccc(C(=O)Nc2ccc3c(c2)OC(C)(C)C(=O)N3)cc1,-4%
6,Cc1ccc(OCc2cccc(-c3nc4c5cn[nH]c5ncn4n3)c2)c(C)c1,-7%
7,CCOCCCNC(=O)c1ccc(-c2ccc3c(c2)CCN3C(C)=O)cc1,-2%
8,Cn1ccnc1C1CC(NC(=O)c2cc3c(s2)CCC3)CCO1 (centres undefined),0%
9,COc1cc(C(=O)Nc2[nH]c(=O)ncc2F)ccc1Cl,81%
10,CNC(=O)Cc1c(Cl)cccc1Cl,1%
11,Cn1ccc(NC(=O)c2n[nH]c3ccccc23)n1,-12%
12,O=c1cc2c(nn1Cc1cccc(Cl)c1)-c1ccccc1CC2,-6%
13,CN(Cc1ccccc1)C(=O)C[C@H]1CCN(C(=O)c2cnccn2)C1,-1%
14,CCS(=O)(=O)C1CN(C(=O)c2ccnn2C2CCCC2)C1,-7%
15,Cn1cc(C(=O)N2N=CC[C@]2(O)C(F)(F)F)cn1,1%
16,CC[C@H]1Cn2c(C(=O)N3CCN(c4ccccn4)CC3)cc3c(Cl)ccc(c32)O1,-8%
17,Cc1c(NS(=O)(=O)c2ccc(Cl)cc2)c(-n2cnnc2)nn1C,-7%
18,COc1ccc(CNC(=O)[C@H](C)n2ccc3cc(S(=O)(=O)N4CCCC4)ccc32)cc1OC,0%
19,COc1ccc(-c2nc(N)s[n+]2-c2ccccc2)cc1,-2%
20,CCCn1c(C)ccc(-c2noc(CCC(=O)NC3CCCC3)n2)c1=O,-6%
21,Cc1ccc2nc(-c3cccc(NC(=O)c4ccc5c(c4)OCO5)c3)oc2c1,-12%
22,CC[N+](C)(CC)CCOc1cc(C)c2ccccc2n1,53%
23,O=C(OCC(=O)N1CCN(Cc2ccccc2)CC1)c1nccc2ccccc12,1%
24,COc1ccc(C)cc1NC(=O)C[C@H]1CCN(S(C)(=O)=O)C1,0%
25,CCOC(=O)c1ccc(N2CCN(Cc3ccccc3)CC2)c(NC(=O)COc2ccc(Cl)cc2C)c1,-4%
26,CC1(C)CCC(Nc2ccc(C(N)=O)nn2)CC1,70%

row,SMILES,% Inhibition
1,O=C(Nc1ccc(OC2CCC2)c(F)c1)N1CC[C@H](O)C1,-2%
2,Cc1ccc(S(=O)(=O)N2CCCC(=O)c3ccccc32)cc1,-3%
3,CCCn1c(C)nnc1COC(=O)c1ncoc1C,-5%
4,N#Cc1nc(COc2cccc(Cl)c2)oc1NC[C@H]1CCCO1,-1%
5,CCOC(=O)c1cnc(N2CCCC2)nc1C1CCN(C(=O)OC(C)(C)C)CC1,-2%
6,Cc1ccc2nc(C3CC3)cc(C(=O)N3C[C@@H](O)C[C@H]3CO)c2c1,-4%
7,Cc1ccc(C(=O)N2CCC(N3C(=O)[C@H]4CCCN4C3=O)CC2)cc1,-9%
8,NC[C@H]1CN(CCc2cccc(Cl)c2)C(=O)O1,-8%
9,Cc1cc(N2CC(OCc3ccccc3)C2)nc(Nc2cccc(O)c2)n1,96%
10,CC(=O)N(Cc1ccc2c(c1)OCO2)c1cccc(-c2nc3ccccc3o2)c1,-1%
11,COc1nc(NC[C@H]2CCCN2C(C)C)ncc1F,66%
12,CCOCCCNC/C=C/c1ccccc1,-5%
13,Cc1ccc(Cn2ccn3nc(-c4ccc5c(c4)OCO5)cc3c2=O)cc1C,-9%
14,O=C(C[C@H]1CCC(=O)N(Cc2ccccc2)CC1)NC1CCN(Cc2ccccc2)CC1,-1%
15,NC(=O)c1cccc(NC(=O)CC2=CCCCC2)n1,-11%
16,Cc1nnc(NC(=O)[C@H](C)c2ccc(-c3ccccc3)c(F)c2)s1,-19%
17,CCOc1ccc(-n2c(CN3CCN(C(=O)c4ccco4)CC3)nc3ccccc3c2=O)cc1,3%
18,O=C(N[C@H](c1ccccc1)C1CC1)c1cccnc1O,-9%
19,Cn1ccc(NC(=O)C(=O)c2ccc(-c3ccccc3)cc2)n1,1%
20,COc1cc(C)c2[nH]c3c(c(=O)c2c1)CN(CC(=O)Nc1ccc(C)c(F)c1)CC3,0%
21,O=C(c1ccccc1)N1N=C(C(F)(F)F)C2CCCCCC21O (centres undefined),-11%
22,CCC1Cn2c(C(=O)NC(C)Cc3ccco3)cc3cccc(c32)O1 (centres undefined),-8%
23,Cc1c(C)c2ccc(NC(=O)c3cc4ccccc4o3)cc2[nH]c1=O,74%
24,O=C(Nc1cccc(Oc2c(F)c(F)c(-c3c(F)c(F)c(Oc4cccc(NC(=O)c5ccccc5)c4)c(F)c3F)c(F)c2F)c1)c1ccccc1,5%
25,CCCn1cc(CNc2nnc(C(C)(C)C)o2)cn1,-5%
26,Cc1cc(C)n(S(=O)(=O)c2ccc3c(c2)OCCO3)n1,-3%

row,SMILES,% Inhibition
1,Cc1ccc(C2=NC3(CCCC3)NC2=O)cc1,3%
2,Cc1nnc(-c2ccc3ccn(CC(=O)Nc4ccc(F)c(Cl)c4)c3c2)o1,78%
3,CN1CCc2ncnc(Nc3ccc4nc(N5CCCC5)sc4c3)c2C1,2%
4,CC(C)CCNC(=O)c1cnn2c3c(cnc12)CCCC3,-6%
5,CC1(C)Cc2nc3ccccc3c(NCc3ccccc3)c2[C@@H](O)C1,44%
6,CC(C)Cc1cc(C(=O)N2CCc3c(C#N)cccc32)cc(O)n1,-8%
7,Cc1cc(=O)[nH]c(-n2nc(C3CC3)cc2NC(=O)C(c2ccccc2)c2ccccc2)n1,91%
8,Cc1ccccc1CNC(=O)[C@H]1CCCN(c2nc3cccnc3n(Cc3ccccc3)c2=O)C1,-6%
9,CC1=N[C@H](N2CCN(c3ccccc3)CC2)NC(O)=C1,-12%
10,COCCN1CC2(CCCC2)N(C(=O)COc2ccc(F)cc2)CC1=O,-7%
11,COc1ccc(-c2cc(-c3ccccc3)nc(N3CCC(C)CC3)n2)cc1,50%
12,CC(C)c1cc(=O)[nH]c(-n2nc(C3CC3)cc2NC(=O)Cc2ccc(Cl)cc2)n1,69%
13,Cc1cnccc1NCCNCc1cccc(O)c1Cl,88%
14,Cc1cccc(NS(=O)(=O)c2ccc3c(c2)Cc2cc(S(=O)(=O)Nc4cccc(C)c4)ccc2-3)c1,10%
15,CC(C)(C)OC(=O)N1CCC2(CC1)NN=C1C=C(N3CCN(c4ccccc4F)CC3)N=CN12,-8%
16,COc1ccc(NC(=O)c2nc(Nc3ccccc3)c3ccccc3n2)cc1,17%
17,CCOc1ccc(NC(=O)Cn2cnc3c(-c4cccc(OC)c4)cn(C)c3c2=O)cc1,-1%
18,Cc1ccc(NC(=O)c2cn(CC3(O)CCN(Cc4ccccc4)CC3)nn2)c(C)c1,1%
19,Cc1ccnc(CNC(=O)N[C@H]2CCc3ccc(F)cc32)c1,-10%
20,Cc1ccc(-c2nc(CNC(=O)C[C@H]3CNCCO3)[nH]c2-c2ccccn2)cc1,22%
21,C=CCC(N)(CC=C)c1ccc(C)cc1,-6%
22,N#Cc1ccc(NCCc2ccc(O)cc2)cn1,-9%
23,CCc1ccc(CN2CCC[C@H](c3ncc[nH]3)C2)nc1,52%
24,Cc1ccccc1C(=O)Cc1ncc[nH]1,75%
25,COc1ccc2c(c1)/C(=C1/SC(C(C)=O)=C(c3ccccc3)S1)C(=S)C(C)(C)N2C(=O)Nc1ccc(Cl)c(Cl)c1,-7%
26,CCOC(=O)c1cc(F)cc(S(=O)(=O)Nc2ccnc3ncnn23)c1,34%
